Calls of active or inactive are those of the source. Unless noted, the rule behind the calls is not given here.
How the values were obtained:
[1] = tested on: Wnt5a (protein binding on small-molecule microarray); test: Wnt5a binders on small-molecule microarray, primary screen, biophysical, 635/667 nm fluorescence (AID 1142); details: 635 nm fluorescence, higher = more signal;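 note: fluorescence read at 667 nm with signal to noise per printed feature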
[2] = cell viability in Huh7 cells, primary screen, cytotoxicity control for HCV replication inhibitor project, CellTiter-Glo luminescence, basal, 48 h (AID 1143); details: Huh7 HCV replicon, higher = more signal, called active from +8 up or from −8 down;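 note: Huh7 hepatoma cells carrying a hepatitis C replication reporter with no stimulus; test concentration not given here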
[3] = P. aeruginosa biofilm formation inhibitors, primary screen, PAO1 strain, BacTiter-Glo luminescence, LB-PBS (AID 1144); details: 12 h, higher = more signal
[4] = CREB reporter modulators without forskolin, primary screen, cell-based, PC12, CRE-LacZ reporter, unstimulated (AID 1145); details: no forskolin, luminescence, 4.5 h, higher = more signal, called active from +8 up or from −8 down
[5] = CREB reporter modulators under forskolin, primary screen, cell-based, PC12, CRE-LacZ reporter, forskolin-stimulated (AID 1146); details: luminescence, 4.5 h, higher = more signal, called active from +8 up or from −8 down;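 note: PC12 cells with 6xCRE LacZ reporter stimulated by forskolin 10 µM; beta-galactosidase reporter signal reflecting CREB driven transcription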
[6] = molecular target: Streptavidin (Streptomyces avidinii) (UniProt P22629); test: streptavidin binders on small-molecule microarray, primary screen, artefact control for SMM compound annotation, biophysical, 635/667 nm fluorescence (AID 1147); details: streptavidin binding, higher = more signal;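 note: signal reflects streptavidin binding to arrayed compounds as a control protein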
Chain of Streptavidin (Streptomyces avidinii) (P22629 whole entry, looked up): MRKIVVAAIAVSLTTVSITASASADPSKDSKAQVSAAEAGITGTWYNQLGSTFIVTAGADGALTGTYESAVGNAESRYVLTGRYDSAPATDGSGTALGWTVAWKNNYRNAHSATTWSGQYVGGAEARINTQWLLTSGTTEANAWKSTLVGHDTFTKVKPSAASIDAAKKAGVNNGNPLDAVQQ

[7] = small-molecule binders of probe aInhba, primary screen, biochemical, small-molecule microarray, 635/667 nm fluorescence (AID 1148); details: higher = more signal;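 note: score merges 667nm spot fluorescence with signal-to-noise for antibody binding to printed compounds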
Torsin-1A (Homo sapiens) [8] = molecular target: Torsin-1A (Homo sapiens) (UniProt O14656); test: torsin A binders from cell lysate, primary screen, small-molecule microarray, wild-type, 635/667 nm (AID 1149); details: COS7 hTOR1A-WT lysate, 635 nm fluorescence, higher = more signal
Chain of Torsin-1A (Homo sapiens) (O14656 whole entry, looked up): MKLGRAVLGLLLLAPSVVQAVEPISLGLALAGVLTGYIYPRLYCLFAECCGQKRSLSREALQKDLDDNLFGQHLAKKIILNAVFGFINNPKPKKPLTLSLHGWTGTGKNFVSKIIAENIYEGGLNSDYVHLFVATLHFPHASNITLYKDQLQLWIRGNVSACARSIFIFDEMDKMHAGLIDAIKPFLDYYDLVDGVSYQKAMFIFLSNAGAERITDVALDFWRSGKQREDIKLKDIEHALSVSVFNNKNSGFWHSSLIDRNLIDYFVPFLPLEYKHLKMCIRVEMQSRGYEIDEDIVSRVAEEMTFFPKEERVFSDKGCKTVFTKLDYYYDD

Torsin-1A (Homo sapiens) [9] = molecular target: Torsin-1A (Homo sapiens) (UniProt O14656); test: small-molecule binders of mutant TOR1A in lysate, primary screen, cell lysate, small-molecule microarray, COS7 lysate, 635/667 nm fluorescence (AID 1150); details: COS7 hTOR1A mutant lysate, 635 nm fluorescence, higher = more signal;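 note: score pools 667 nm emission and signal to noise measuring lysate protein binding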
[10] = tested on: Sonic hedgehog protein (Shh); test: small-molecule binders of Shh protein, primary screen, biochemical, small-molecule microarray, 635/667 nm fluorescence (AID 1151); details: small-molecule microarray binding, 635 nm fluorescence; higher = more signal;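 note: Shh protein binding to compounds spotted on small-molecule microarray slides; score combines spot fluorescence intensity with signal-to-noise across triplicate slides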
[11] = E. coli DRC41 culture turbidity changes, primary screen, E. coli filamentation inducer project, strain DRC41, OD650, 48 h (AID 1152);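 note: E. coli MC1000 strain DRC41 lacking acrAB efflux pump and sulA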; details: E. coli DRC41 (acrAB sulA), higher = more signal, called active from +8 up or from −8 down
[12] = small-molecule binders of probe aLefty1, primary screen, biochemical, small-molecule microarray, 635/667 nm fluorescence (AID 1153); details: higher = more signal;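 note: score merges spot fluorescence with signal-to-noise ratio from the scanned slide images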
[13] = PSAC antagonists in infected red cells, primary screen, cell-based, P. falciparum Indochina, OD700, 1 h (AID 1154); details: P. falciparum Indochina infected RBC osmotic lysis, higher = more signal, called active from +8 up or from −8 down
[14] = PSAC antagonists in infected red cells, primary screen, cell-based, P. falciparum Indochina, OD700, 2 h (AID 1155);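 note: lysis reports solute entry through the parasite surface anion channel PSAC; channel blockers reduce lysis of infected cells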; details: P. falciparum Indochina infected erythrocytes, osmotic lysis OD700; higher = more signal, called active from +8 up or from −8 down
[15] = osmotic lysis modulators in infected erythrocytes, primary screen, PSAC antagonist project, cell-based, P. falciparum Indochina, OD700, 3 h (AID 1156); details: higher = more signal, called active from +8 up or from −8 down
[16] = PSAC antagonists in infected red cells, primary screen, cell-based, P. falciparum Indochina, OD700, 18 h (AID 1157); details: P. falciparum Indochina infected erythrocytes, osmotic lysis OD700, 18 h; higher = more signal, called active from +8 up or from −8 down
[17] = modulators of S6 phosphorylation in cells, primary screen, cell-based, A549, cytoblot, luminescence, serum-stimulated (AID 1158); details: A549 phospho-S6 cytoblot, 5 h, higher = more signal;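 note: serum-stimulated A549 lung adenocarcinoma cells; signal is phosphorylated S6 detected by cytoblot immunostaining with HRP secondary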
[18] = molecular target: NADPH oxidase 2 (Homo sapiens) (UniProt P04839); test: NOX2-dependent H2O2 signal modulators, primary screen, NOX inhibitor project, cell-based, HEK293-NOX2, PMA-stimulated, Amplex Red fluorescence (AID 1159); details: 45 min, higher = more signal, called active from +8 up or from −8 down; note: test concentration not given here
Chain of NADPH oxidase 2 (Homo sapiens) (P04839 whole entry, looked up): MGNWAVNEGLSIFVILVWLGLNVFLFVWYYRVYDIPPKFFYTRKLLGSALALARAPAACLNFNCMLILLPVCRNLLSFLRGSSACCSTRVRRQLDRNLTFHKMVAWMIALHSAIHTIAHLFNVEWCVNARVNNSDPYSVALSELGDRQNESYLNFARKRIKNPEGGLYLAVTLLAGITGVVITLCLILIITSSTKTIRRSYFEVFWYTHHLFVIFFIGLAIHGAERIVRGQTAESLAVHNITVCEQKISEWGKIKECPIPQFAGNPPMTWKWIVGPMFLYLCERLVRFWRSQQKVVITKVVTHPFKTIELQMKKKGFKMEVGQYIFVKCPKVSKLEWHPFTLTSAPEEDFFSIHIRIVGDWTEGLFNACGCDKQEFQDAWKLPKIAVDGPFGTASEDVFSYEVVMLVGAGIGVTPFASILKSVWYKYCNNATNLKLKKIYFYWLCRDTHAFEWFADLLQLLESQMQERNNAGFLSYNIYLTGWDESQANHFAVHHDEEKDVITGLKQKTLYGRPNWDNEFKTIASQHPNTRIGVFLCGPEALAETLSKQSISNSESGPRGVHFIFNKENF

[19] = molecular target: NADPH oxidase 4 (Homo sapiens) (UniProt Q9NPH5); test: NOX4-dependent H2O2 signal modulators, primary screen, NOX inhibitor project, cell-based, HEK293-NOX4, tetracycline-induced, Amplex Red fluorescence (AID 1160); details: 45 min, higher = more signal, called active from +8 up or from −8 down
Chain of NADPH oxidase 4 (Homo sapiens) (Q9NPH5 whole entry, looked up): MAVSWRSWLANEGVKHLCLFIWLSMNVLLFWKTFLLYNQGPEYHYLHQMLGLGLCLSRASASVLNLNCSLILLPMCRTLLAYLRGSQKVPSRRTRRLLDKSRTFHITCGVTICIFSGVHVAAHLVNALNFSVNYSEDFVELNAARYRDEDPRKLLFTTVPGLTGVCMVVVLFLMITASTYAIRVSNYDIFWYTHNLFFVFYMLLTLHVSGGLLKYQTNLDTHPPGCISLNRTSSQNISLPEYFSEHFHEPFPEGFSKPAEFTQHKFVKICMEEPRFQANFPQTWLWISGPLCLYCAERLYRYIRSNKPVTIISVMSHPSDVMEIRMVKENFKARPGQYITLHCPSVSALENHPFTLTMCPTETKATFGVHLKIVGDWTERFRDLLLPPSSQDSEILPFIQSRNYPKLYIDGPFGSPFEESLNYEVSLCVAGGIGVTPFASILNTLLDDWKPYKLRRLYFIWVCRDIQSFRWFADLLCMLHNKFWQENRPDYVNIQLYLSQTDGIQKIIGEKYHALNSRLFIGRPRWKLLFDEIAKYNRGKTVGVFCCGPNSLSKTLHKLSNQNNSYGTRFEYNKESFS

[20] = molecular target: NADPH oxidase 5 (Homo sapiens) (UniProt Q96PH1); test: NOX5-dependent H2O2 signal modulators, primary screen, NOX inhibitor project, cell-based, HEK293-NOX5, Amplex Red fluorescence (AID 1161); details: HEK293-NOX5, ionomycin, 45 min, higher = more signal
Chain of NADPH oxidase 5 (Homo sapiens) (Q96PH1 whole entry, looked up): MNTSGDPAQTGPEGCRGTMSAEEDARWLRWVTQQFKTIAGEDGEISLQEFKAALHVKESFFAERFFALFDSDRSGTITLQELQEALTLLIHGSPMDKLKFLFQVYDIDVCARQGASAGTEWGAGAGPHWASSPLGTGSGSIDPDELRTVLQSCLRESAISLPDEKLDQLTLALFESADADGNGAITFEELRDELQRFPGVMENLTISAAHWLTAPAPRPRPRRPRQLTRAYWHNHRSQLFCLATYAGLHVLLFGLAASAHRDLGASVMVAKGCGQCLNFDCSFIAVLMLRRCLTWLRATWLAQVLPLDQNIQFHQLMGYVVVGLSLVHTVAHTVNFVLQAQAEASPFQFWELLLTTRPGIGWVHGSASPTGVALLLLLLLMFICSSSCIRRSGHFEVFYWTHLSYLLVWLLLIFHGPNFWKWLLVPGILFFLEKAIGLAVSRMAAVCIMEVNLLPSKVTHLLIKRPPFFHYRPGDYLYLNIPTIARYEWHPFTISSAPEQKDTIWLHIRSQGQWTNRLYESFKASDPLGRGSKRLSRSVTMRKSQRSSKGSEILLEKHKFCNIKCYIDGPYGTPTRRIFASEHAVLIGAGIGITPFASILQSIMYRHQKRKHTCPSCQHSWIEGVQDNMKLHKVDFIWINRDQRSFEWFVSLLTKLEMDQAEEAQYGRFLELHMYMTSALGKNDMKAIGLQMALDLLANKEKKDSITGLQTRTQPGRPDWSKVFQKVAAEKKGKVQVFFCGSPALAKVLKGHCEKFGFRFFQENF

| Structure (SMILES) | composite z-score [1] | z-score [2] | z-score [3] | z-score [4] | z-score [5] | composite z-score [6] | composite z-score [7] | composite z-score (Torsin-1A (Homo sapiens) [8]) | composite z-score (Torsin-1A (Homo sapiens) [9]) | composite z-score [10] | z-score [11] | composite z-score [12] | z-score [13] | z-score [14] | z-score [15] | z-score [16] | z-score [17] | z-score [18] | z-score [19] | z-score [20] |
| --- | --- | --- | --- | --- | --- | --- | --- | --- | --- | --- | --- | --- | --- | --- | --- | --- | --- | --- | --- | --- |
| CO[C@@H]1COC(=O)[C@H](CCSC)NC(=O)CC=C[C@@H](C)COC(=O)CCC[C@H]1C | -0.277 | -2.75 (inactive) | -0.88 (inactive) | 0.341 (inactive) | 0.85 (inactive) | -1.47 | -0.255 | 4.03 | 4.08 | 2.27 | 0.337 (inactive) | 0.729 | 19.7 (active) | 3.14 (inactive) | 2.07 (inactive) | 1.18 (inactive) | 0.016 | -1.12 (inactive) | 0.369 (inactive) | -0.918 |
| CC(C)CCN1CCc2nc(COc3ccccc3)c3c(c2C1)CO[C@@H](C)C3 | 0.0335 | -0.265 (inactive) | -0.372 (inactive) | 3.36 (inactive) | -1.3 (inactive) | 0.414 | 0.0649 | 0.335 | 0.434 | -0.284 | -0.152 (inactive) | 0.0768 | 3.22 (inactive) | 0.326 (inactive) | 0.331 (inactive) | 0.101 (inactive) | -0.356 | 1.2 (inactive) | 0.131 (inactive) | 0.242 |
| O=C1[C@H]2[C@H]3[C@H](O)[C@H](O)CC(=NOCc4ccccc4)[C@@H]3CC[C@H]2C(=O)N1C[C@@H]1CCCO1 | 0.0388 | 0.379 (inactive) | -0.614 (inactive) | -0.115 (inactive) | 0.105 (inactive) | 0.632 | -0.157 | 0.304 | 0.198 | 0.317 | 0.516 (inactive) | -0.28 | -0.132 (inactive) | 0.141 (inactive) | -0.335 (inactive) | 0.305 (inactive) | -0.0701 | 0.434 (inactive) | 0.531 (inactive) | 0.102 |
| C[C@@H]1NC(=O)[C@@H](C)COC(=O)[C@H](C)NC(=O)[C@@H](C)COC1=O | 0.192 | -3.21 (inactive) | -0.906 (inactive) | 0.427 (inactive) | -0.105 (inactive) | -0.335 | -0.0791 | 0.179 | -0.231 | 0.234 | -2.21 (inactive) | -0.248 | 0.116 (inactive) | -0.334 (inactive) | -0.172 (inactive) | -1.15 (inactive) | 0.35 | -0.0632 (inactive) | -1.11 (inactive) | 0.136 |
| COc1cccc([C@@H]2Oc3ccc(OC)cc3C(=O)[C@H]2O)c1 | 0.115 | -4.86 (inactive) | -1.15 (inactive) | 5.45 (inactive) | -0.344 (inactive) | 2.33 | -0.152 | 0.496 | 0.42 | 0.813 | -0.542 (inactive) | -0.101 | 4.92 (inactive) | -0.384 (inactive) | 1.13 (inactive) | -1.28 (inactive) | 2.08 | -2.25 (inactive) | -1.51 (inactive) | -1.77 |
| CCOC(=O)[C@H](Cc1ccccc1)NC(=O)CCC1CC(OC(=O)NCCc2ccc(F)cc2)CC2(CCCC(COC(=O)NCC3CCCCC3)O2)O1 (stereo not given in full) | 0.0457 | -0.224 (inactive) | -1.12 (inactive) | 0.29 (inactive) | 0.624 (inactive) | 0.644 | 0.0074 | 0.846 | 0.438 | 1.23 | 1.08 (inactive) | -0.0536 | -0.0955 (inactive) | 0.672 (inactive) | 0.753 (inactive) | 0.416 (inactive) | 0.681 | 0.102 (inactive) | 1.12 (inactive) | 0.0102 |
| COc1ccc(COC(=O)NN=C2C[C@@H](O)[C@@H](O)[C@@H]3[C@@H]4C(=O)N(c5ccc(F)cc5F)C(=O)[C@@H]4CC[C@H]23)cc1 | 0.118 | -1.64 (inactive) | -0.597 (inactive) | -1.02 (inactive) | 0.454 (inactive) | 1.19 | -0.0719 | -0.309 | 0.627 | -1.52 | -0.544 (inactive) | 0.545 | 30.2 (active) | 4.98 (inactive) | 2.52 (inactive) | 1.24 (inactive) | -0.434 | -0.407 (inactive) | -0.481 (inactive) | -0.876 |
| CCC1=NOC(CCC2CC(OC(=O)NCc3cccc4c3OCO4)CC3(CCCC(COC(=O)NCCc4ccccc4OC)O3)O2)C1 (stereo not given) | 0.196 | -0.491 (inactive) | 0.249 (inactive) | 1.46 (inactive) | 0.214 (inactive) | 0.72 | -0.152 | -0.0106 | 0.778 | 0.157 | 0.572 (inactive) | -0.0573 | 15.9 (active) | 2.99 (inactive) | -0.501 (inactive) | 0.568 (inactive) | 0.0314 | 0.642 (inactive) | -0.115 (inactive) | 0.0819 |
| COCCNC(=O)OCC1CCCC2(CC(OC(=O)NCc3ccc4c(c3)OCO4)CC(CCC(=O)N[C@@H](C)C(=O)OC)O2)O1 (stereo not given in full) | -0.0558 | -0.773 (inactive) | -0.0785 (inactive) | -0.0755 (inactive) | 0.468 (inactive) | 0.303 | -0.205 | 0.308 | 0.551 | 1.5 | -0.982 (inactive) | 0.0341 | -1.19 (inactive) | 0.276 (inactive) | 0.0971 (inactive) | 0.296 (inactive) | -0.472 | 1.1 (inactive) | 1.29 (inactive) | 0.89 |

Source: PubChem BioAssay
